Screen size: about 5,500 compounds; about 2,000 (36%) were called active. Inconclusive results (about 18%) are left out. No stated cut-off is given here; in the data, active means normalized growth mostly below about 0.91 (no sharp cut-off); inconclusive means no clear call, values can overlap the other calls; inactive means mostly above about 0.92. This is one part of the list.
Experiment: chemical genetic growth profiling, strain panel (AID 1159580);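 further: tested at 20 µM; growth read once vehicle control cultures reached saturation at 30 °C; 1 = growth at the plate median or of vehicle wells; lower values mean less growth of the strain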
Settings: S. cerevisiae deletion strains, growth OD

Measured: normalized growth

CCCCC(CC)CN1CN(CC(CC)CCCC)CC(C)(N)C1 (stereo not drawn)
inactive: locus YDL185W, strain tfp1, active compounds read low 1.02 | locus YGL078C, strain dbp3, active compounds read low 1 | locus YIL125W, strain kgd1, active compounds read low 1.01
active: locus YAL013W, strain DEP1, active compounds read low 0.14 | locus YAL021C, strain ccr4, active compounds read low 0.0639 | locus YAL026C, strain drs2, active compounds read low 0.0615 | locus YAL030W, strain snc1, active compounds read low 0.0534 | locus YBL061C, strain skt5, active compounds read low 0.0552 | locus YBR009C, strain hhf1, active compounds read low 0.0618 | locus YBR021W, strain FUR4, active compounds read low 0.168 | locus YBR023C, strain chs3, active compounds read low 0.0607 | locus YBR171W, strain sec66, active compounds read low 0.0721 | locus YBR229C, strain ROT2, active compounds read low 0.816 | locus YBR231C, strain swc5, active compounds read low 0.0597 | locus YBR279W, strain paf1, active compounds read low 0.088 | locus YCL011C, strain gbp2, active compounds read low 0.0548 | locus YCL016C, strain dcc1, active compounds read low 0.0625 | locus YCL029C, strain bik1, active compounds read low 0.573 | locus YCL061C, strain MRC1, active compounds read low 0.062 | locus YCL069W, strain vba3, active compounds read low 0.0607 | locus YCR088W, strain abp1, active compounds read low 0.0577 | locus YDL005C, strain med2, active compounds read low 0.0691 | locus YDL035C, strain GPR1, active compounds read low 0.329 | locus YDL040C, strain nat1, active compounds read low 0.055 | locus YDL074C, strain BRE1, active compounds read low 0.228 | locus YDL101C, strain DUN1, active compounds read low 0.417 | locus YDL134C, strain PPH21, active compounds read low 0.58 | locus YDL192W, strain arf1, active compounds read low 0.0997 | locus YDR001C, strain nth1, active compounds read low 0.0567 | locus YDR069C, strain doa4, active compounds read low 0.0614 | locus YDR101C, strain arx1, active compounds read low 0.573 | locus YDR137W, strain rgp1, active compounds read low 0.111 | locus YDR150W, strain NUM1, active compounds read low 0.801 | locus YDR159W, strain sac3, active compounds read low 0.0869 | locus YDR162C, strain NBP2, active compounds read low 0.233 | locus YDR195W, strain ref2 0.116 | locus YDR297W, strain sur2, active compounds read low 0.0539 | locus YDR318W, strain mcm21, active compounds read low 0.471 | locus YDR334W, strain swr1, active compounds read low 0.0598 | locus YDR335W, strain msn5, active compounds read low 0.0571 | locus YDR388W, active compounds read low 0.15 | locus YDR392W, strain spt3, active compounds read low 0.0725 | locus YDR502C, strain sam2, active compounds read low 0.401 | locus YEL003W, strain gim4, active compounds read low 0.0521 | locus YEL037C, strain rad23, active compounds read low 0.0554 | locus YEL061C, strain CIN8 (second series), active compounds read low 0.0574 | locus YEL061C, strain CIN8, active compounds read low 0.472 | locus YER015W, strain faa2, active compounds read low 0.0593 | locus YER016W, strain bim1, active compounds read low 0.0563 | locus YER110C, active compounds read low 0.627 | locus YER111C, strain swi4, active compounds read low 0.0661 | locus YER155C, strain BEM2 (second series), active compounds read low 0.0846 | locus YER155C, strain BEM2, active compounds read low 0.425 | locus YER167W, strain BCK2, active compounds read low 0.55 | locus YFR010W, strain ubp6, active compounds read low 0.0701 | locus YGL086W, strain mad1, active compounds read low 0.283 | locus YGL167C, strain pmr1, active compounds read low 0.0684 | locus YGL173C, strain kem1, active compounds read low 0.0624 | locus YGL227W, strain vid30, active compounds read low 0.0601 | locus YGL240W, strain doc1, active compounds read low 0.0704 | locus YGL248W, strain PDE1, active compounds read low 0.633 | locus YGL253W, strain hxk2, active compounds read low 0.0538 | locus YGR078C, strain PAC10, active compounds read low 0.469 | locus YGR135W, strain pre9, active compounds read low 0.381 | locus YGR229C, strain SMI1, active compounds read low 0.0664 | locus YGR252W, strain gcn5, active compounds read low 0.224 | locus YHR013C, strain ard1, active compounds read low 0.124 | locus YHR027C, strain rpn1, active compounds read low 0.0601 | locus YHR030C, strain SLT2, active compounds read low 0.133 | locus YHR079C, strain IRE1 (second series), active compounds read low 0.573 | locus YHR094C, strain hxt1, active compounds read low 0.911 | locus YHR129C, strain ARP1, active compounds read low 0.716 | locus YHR142W, strain chs7, active compounds read low 0.077 | locus YHR200W, strain rpn10, active compounds read low 0.214 | locus YIL066C, strain RNR3, active compounds read low 0.45 | locus YIL073C, strain SPO22, active compounds read low 0.364 | locus YIR030C, strain dcg1, active compounds read low 0.651 | locus YJL092W, strain hpr5, active compounds read low 0.0575 | locus YJL095W, strain BCK1 (second series), active compounds read low 0.0537 | locus YJL095W, strain BCK1, active compounds read low 0.188 | locus YJL115W, strain asf1, active compounds read low 0.068 | locus YJL129C, strain trk1, active compounds read low 0.083 | locus YJL134W, strain LCB3, active compounds read low 0.918 | locus YJL154C, strain vps35, active compounds read low 0.0563 | locus YJL164C, strain tpk1, active compounds read low 0.0598 | locus YJL166W, strain qcr8, active compounds read low 0.0595 | locus YJL168C, strain set2, active compounds read low 0.826 | locus YJL187C, strain SWE1 (second series), active compounds read low 0.513

— PubChem BioAssay AID1159580 (chemical genetic matrix, 2015)
